SW480 rereplic: induces DNA re-replication in SW480 colon adenocarcinoma cells | 340,000 tested, 1.8% active | SW480 DNA re-replication, Hoechst DNA content imaging, 48 h | AID 624297 | Potency, µM (top dose mostly 46.1 µM), inactives show at the top dose re-replication activation, actives largely listed as activators; also: % of control where 0% means no effect; nearly all actives have a fitted effect of over 55% in size
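250 cells/well; 23 nL cpd via pin tool; 48 hr, 37 C, 5% CO2; Hoechst 40 min; imager read of total nuclear intensity, ex 405/em 500-530 nm.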
PTAP TSG101 blk: blocks PTAP/TSG101 interaction to inhibit HIV-1 budding; Q99816; Fluorescence polarization, FITC-PTAP peptide / Tsg101 binding; Potency, µM (top dose mostly 115 µM), inactives show top-dose activity change, negative = inhibition, usual class: inhibitors; 340,000 tested, under 10 active; AID 493005; active = well fitted inhibition curve with a large enough effect in the main read-out, with a control signal flat, not every such curve was filed as active; inconclusive = small, poorly fitted or top-dose-only effect, or effect the other way, or a change in a side signal; inactive = no such curve, though single readings can be large or run the other way; also: % of control where 0% means no effect
Target sequence (Q99816 whole entry, looked up): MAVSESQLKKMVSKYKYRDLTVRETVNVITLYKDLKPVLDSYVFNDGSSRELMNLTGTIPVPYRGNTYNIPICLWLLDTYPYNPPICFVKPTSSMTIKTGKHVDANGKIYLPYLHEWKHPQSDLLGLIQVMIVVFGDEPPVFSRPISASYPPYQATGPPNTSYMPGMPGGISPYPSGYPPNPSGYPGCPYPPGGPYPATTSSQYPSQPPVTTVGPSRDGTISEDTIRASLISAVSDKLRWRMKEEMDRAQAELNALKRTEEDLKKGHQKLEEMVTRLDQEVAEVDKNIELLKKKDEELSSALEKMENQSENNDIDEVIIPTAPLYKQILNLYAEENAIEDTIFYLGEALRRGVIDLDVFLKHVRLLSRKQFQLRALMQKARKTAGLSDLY
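Fluorescence polarization binding of Tsg101 binding domain (10 uM final) to FITC-labeled PTAP peptide (50 nM final) in HEPES pH 7.5 buffer with NaCl, Tween 20, EDTA, TCEP. Compounds added before peptide; binding 20 min at RT.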
PINK1 modulator: changes PINK1 expression; PINK1 immunofluorescence, high-content cytometry, 24 h; Potency, µM (highest dose often 76.6 µM), for inactives: at the highest dose activation (PINK1 increase), usual class: activators; 410,000 tested, 0.2% active; AID 624263; active = well fitted activation curve with a large enough effect; inconclusive = small, poorly fitted or top-dose-only effect; cell line not stated here; also: % of control where 0% means no effect; nearly all actives have a fitted effect of over 65% in size
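Stable cell line treated 24 h with compounds at 5 concentrations (CCCP controls), then fixed and immunostained for PINK1 plus nuclear and cell stains; PINK1 immunofluorescence quantified by laser-scanning microplate cytometry.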
MCF10A rerep: inducers of DNA re-replication in MCF 10A breast cells; AID 624296; 350,000 tested, 2.9% active; MCF 10A DNA re-replication, Hoechst nuclear intensity, 48 h; Potency, µM (series often up to 46.1 µM), inactives show at the highest dose activity, positive = re-replication, actives largely listed as activators; also: % of control where 0% means no effect; nearly all actives have a fitted effect of over 50% in size
KB-3-1 tox: KB-3-1 parental cell cytotoxicity; KB-3-1 viability, CellTiter-Glo ATP luminescence, 72 h; 400,000 tested, 1.4% active; Potency, µM (doses to about 46.1 µM), usual class: cytotoxic; also: % is scaled to controls: 0 for no effect and ±100 for the full control effect; nearly all actives have a fitted effect of over 60% in size
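Cytotoxicity in the drug-sensitive parental line KB-3-1 was scored as loss of CellTiter-Glo luminescence following 72 h incubation with compound. Values come from curve fitting of normalized concentration-response data.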
KB-V1 cytotox: kills drug-selected multidrug resistant KB-V1 cells; KB-V1 MDR cells viability, CellTiter-Glo, 72 h; Potency, µM (highest dose often 46.1 µM), actives largely listed as cytotoxic; 400,000 tested, 3.4% active; also: % is scaled to controls: 0 for no effect and ±100 for the full control effect; nearly all actives have a fitted effect of over 60% in size
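Cytotoxicity toward P-gp-expressing KB-V1 cells was determined as loss of CellTiter-Glo luminescence after 72 h at 37 degrees C. Compounds were tested in quantitative HTS format across a concentration range, with curves fitted to normalized data.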
* = called active by the depositor; [ ] = dose if it differs, or a comment. In the library only some 6.8% were active in any assay of this set; here they are far more common. Unless noted, calls follow the shape of the dose curve; as a rule, active = well fitted curve in the direction sought with a large enough effect; inconclusive = small, poorly fitted or top-dose-only effect, or another doubt; inactive = no such curve, though single readings can be large; an effect the other way counts as inactive or inconclusive. Potency is read from the fitted curve at half-maximal effect.

Screening COc1ccc(NC2=C(Cl)C(=O)N(CCc3ccccc3)C2=O)c(OC)c1 returned SW480 rereplic -7.2%, PTAP TSG101 blk -3.0%, PINK1 modulator 2.7%, MCF10A rerep -2.3%, KB-3-1 tox inactive and KB-V1 cytotox 13µM*.
COc1ccccc1NS(=O)(=O)c1ccc(Cl)c(NC(=S)NC(=O)C2CCCC2)c1 was read as SW480 rereplic 1.3%, PTAP TSG101 blk 1.5%, PINK1 modulator 12.8%, MCF10A rerep inconclusive, KB-3-1 tox inactive and KB-V1 cytotox inconclusive.
CCCn1c(CNC(=O)c2ccccc2)nc2ccccc21 was read as SW480 rereplic -9.1%, PINK1 modulator 4.1%[38.3 µM], MCF10A rerep 2.6%, KB-3-1 tox inactive and KB-V1 cytotox 23.1µM*.
For c1coc(CNc2nc(N3CCCCC3)nc3ccccc23)c1 the results were SW480 rereplic -1.2%, PTAP TSG101 blk -0.8%, PINK1 modulator 1.6%, MCF10A rerep 5.1%, KB-3-1 tox inconclusive and KB-V1 cytotox inconclusive.
`O=C(COC(=O)c1ccc([N+](=O)[O-])o1)Nc1cccc(S(=O)(=O)N2CCCCC2)c1` gave SW480 rereplic -7.5%, PTAP TSG101 blk -2.5%, PINK1 modulator 0.8%, MCF10A rerep -0.9%, KB-3-1 tox inactive and KB-V1 cytotox inactive.
For CCOC(=O)C(=CNc1nc(-c2ccccc2)c(C(=O)Nc2ccc(-c3ccccc3)cc2)s1)C(=O)OCC the results were SW480 rereplic 3.66µM*, PTAP TSG101 blk -4.9%, PINK1 modulator 11.5%, MCF10A rerep 9.2µM*, KB-3-1 tox inactive and KB-V1 cytotox inactive.
Screening Cc1nn(CC(=O)NC2CC2)c(=O)c2cc3cc(F)ccc3n12 returned PINK1 modulator -0.5%, KB-3-1 tox inactive and KB-V1 cytotox inconclusive.
`CCCCC(CC)CNC(=O)c1ccc(Cn2c(=O)[nH]c3cc(OC)c(OC)cc3c2=O)cc1` (centres undefined) gave PINK1 modulator 0.3%.
For CC(C)=CCSc1nnc(CCNC(=O)OC(C)(C)C)o1 the results were SW480 rereplic -3.9%, PTAP TSG101 blk -6.2%, PINK1 modulator -1.1%[38.3 µM], MCF10A rerep 2.3%, KB-3-1 tox inactive and KB-V1 cytotox 20.6µM*.
For CCN1CCN(CC(=O)c2c[nH]c3ccc(C)cc23)CC1 the results were SW480 rereplic 2.3%, PTAP TSG101 blk -3.9%, PINK1 modulator -0.8%, MCF10A rerep -182.1%[0.0737 µM], KB-3-1 tox inactive and KB-V1 cytotox inactive.
`C=CCSc1nnc(C2CCCN(Cc3ccccc3O)C2)n1C` (centres undefined) gave PINK1 modulator 0.0%.
`Cc1ccc2c(c1)N(C(=O)N1CCC(C(=O)NCc3ccccc3C)CC1)CC(C)O2` (centres undefined) gave PINK1 modulator 1.7%, KB-3-1 tox inactive and KB-V1 cytotox inactive.
For Cn1nnnc1Sc1ncnc2scc(-c3ccccc3)c12 the results were SW480 rereplic 16.4µM*, PTAP TSG101 blk -1.8%, PINK1 modulator 0.0%, MCF10A rerep inconclusive, KB-3-1 tox inconclusive and KB-V1 cytotox inconclusive.
For O=C(Nc1ccc2c(c1)OCO2)C1Cc2c(-c3cccnc3)ccnc2O1 (centres undefined) the results were PINK1 modulator 1.7%, KB-3-1 tox inactive and KB-V1 cytotox inactive.
Screening COCCCNC(=O)CCn1c(=O)c2ccccc2n(CC(=O)Nc2cc(Cl)ccc2OC)c1=O returned PINK1 modulator 2.4%, KB-3-1 tox inactive and KB-V1 cytotox inconclusive.
Screening COCCN(C(=O)CCl)C(C(=O)NC1CCCCC1)c1ccccc1C (centres undefined) returned SW480 rereplic 13µM*, PTAP TSG101 blk -3.1%, PINK1 modulator -2.4%, MCF10A rerep inconclusive, KB-3-1 tox 13µM* and KB-V1 cytotox 20.6µM*.
Screening CC[n+]1c(/C=C/C=C/N(C(C)=O)c2ccccc2)sc2ccccc21 returned SW480 rereplic 0.2%, PTAP TSG101 blk inconclusive, PINK1 modulator inconclusive, MCF10A rerep -5.7%, KB-3-1 tox 16.4µM* and KB-V1 cytotox inconclusive.
O=C(/C=C/c1ccco1)NC(=S)Nc1ccc(N2CCCC2)cc1 was read as SW480 rereplic inconclusive, PTAP TSG101 blk 0.7%, PINK1 modulator 11.6%, MCF10A rerep 20.6µM*, KB-3-1 tox inconclusive and KB-V1 cytotox inconclusive.
O=C(c1ccc(N2CCC(NCCCn3ncc4ccccc43)CC2)cc1)N1CCc2ccccc2C1 was read as PINK1 modulator 0.7%.
Screening COc1ccc2cnnc(SCC(=O)Nc3ccccc3)c2c1OC returned SW480 rereplic -5.8%, PTAP TSG101 blk 0.6%, PINK1 modulator 6.5%, MCF10A rerep -7.9%, KB-3-1 tox inactive and KB-V1 cytotox 2.91µM*.
COc1cc(=O)n2c(c1C(=O)N(C)Cc1ccsc1)CCN(Cc1c(C)nn(C)c1Cl)CC2 was read as PINK1 modulator 0.6%.
`Cn1c(NC(=O)c2cccnc2)nc2ccccc21` gave SW480 rereplic -2.3%, PTAP TSG101 blk -6.8%, PINK1 modulator -0.7%, MCF10A rerep 0.7%, KB-3-1 tox inactive and KB-V1 cytotox 16.4µM*.
For O=C(N/N=C/c1cc(Cl)c(O)c(Cl)c1)c1cc2c(ccc3ccccc32)o1 the results were SW480 rereplic 14.6µM*, PTAP TSG101 blk -7.3%, PINK1 modulator 0.1%, MCF10A rerep inconclusive, KB-3-1 tox inactive and KB-V1 cytotox inactive.
`Cc1ccccc1C1NC(c2ccccc2C)C(C)C(=O)C1C` (centres undefined) gave SW480 rereplic -26.4%, PTAP TSG101 blk 0.3%, PINK1 modulator 12.0%, MCF10A rerep 19.9%, KB-3-1 tox inactive and KB-V1 cytotox inactive.
`COc1ccc(OC)c(CN2CCC(C(=O)N3CCOCC3)CC2)c1` gave SW480 rereplic 0.517µM*, PTAP TSG101 blk -1.2%, PINK1 modulator -1.3%, MCF10A rerep inconclusive, KB-3-1 tox inactive and KB-V1 cytotox inactive.
O=C(Nc1cc(C(F)(F)F)ccc1Cl)c1cc(-c2cccs2)nc2ccccc12 was read as PINK1 modulator 1.4%, KB-3-1 tox inactive and KB-V1 cytotox inactive.
COc1ccc(-c2nc(SCC(=O)Nc3ccccc3)c(-c3ccc(F)cc3)[nH]2)cc1OC was read as PINK1 modulator 14.3%, KB-3-1 tox inactive and KB-V1 cytotox inactive.

Screening results: PubChem BioAssay, National Center for Advancing Translational Sciences (NCATS)
